# Sampled rows, rich in hits. Any-hit rate of the full collection: about 3.7%.
# TGFb inhibitor = TGF-b pathway inhibition; Potency, µM (top dose mostly 46.1 µM), for the others: top-dose activity, negative = inhibition, usual class: inhibitors; 1.2% of 410,000 active; HepG2 CAGA-GFP TGF-b/SMAD3 reporter, GFP fluorescence, 18 h; TGF-beta stimulated, 500 pg/mL final; further: on the % scale 0 is the no-effect control and ±100 the full control effect; nearly all actives have a fitted effect of over 65% in size
#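 Inhibition of TGF-beta-driven CAGA-GFP reporter expression in HEPG2 cells is measured by cellular GFP fluorescence after 18 h stimulation with 500 pg/mL recombinant TGF-beta in 1% FBS medium at 37 degrees C.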
# GLP1R inv ag = GLP-1 receptor (human) inverse agonism; P43220; HEK293 GLP-1R CRE-luciferase, luminescence, 24 h; GLP-1R form is constitutively active; Potency, µM (top dose mostly 38.3 µM), inactives show at the highest dose activity change, negative = inhibition, usual class: inhibitors; 1.6% of 410,000 active; AID 624417; further: on the % scale 0 is the no-effect control and ±100 the full control effect; nearly all actives have a fitted effect of over 55% in size
# Target sequence (P43220 whole entry, looked up): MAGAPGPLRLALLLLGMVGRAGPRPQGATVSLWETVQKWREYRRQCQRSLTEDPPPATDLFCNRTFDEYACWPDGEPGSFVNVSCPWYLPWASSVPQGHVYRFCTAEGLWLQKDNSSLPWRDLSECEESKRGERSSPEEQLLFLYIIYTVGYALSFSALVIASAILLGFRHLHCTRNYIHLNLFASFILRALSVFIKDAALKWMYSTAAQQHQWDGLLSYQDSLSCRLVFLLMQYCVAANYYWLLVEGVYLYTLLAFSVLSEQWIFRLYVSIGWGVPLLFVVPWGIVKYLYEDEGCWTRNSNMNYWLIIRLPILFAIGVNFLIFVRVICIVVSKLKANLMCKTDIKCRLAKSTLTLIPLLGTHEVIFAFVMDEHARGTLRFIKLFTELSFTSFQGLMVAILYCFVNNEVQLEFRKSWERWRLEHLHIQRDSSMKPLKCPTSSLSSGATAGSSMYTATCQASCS
#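 Readout was luciferase luminescence, measured 12 min after detection reagent at room temperature. Beforehand, GLP-1R reporter HEK293 cells had sat 12 h, then received compounds for 24 hr at 37 deg C.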
# GLP-1R agonist = GLP-1 receptor (human) agonism. HEK293 GLP-1R CRE-luciferase, luminescence, 4-6 h; cells express a hypersensitive GLP-1R form. Potency, µM (titrated, usually from 45.6 µM), for inactives: at the highest dose activation, most hits filed as activators. 0.007% of 380,000 active; further: % of control where 0% means no effect
# ATXN2 expr inh = ATXN2 expression inhibition | HEK-293 ATXN2-luciferase reporter, luminescence, 24 h | 0.72% of 360,000 active | Potency, µM (titrated, usually from 57 µM), inactives show at the top dose activity change, negative = inhibition, actives largely listed as inhibitors | AID 1745845; further: on the % scale 0 is the no-effect control and ±100 the full control effect; nearly all actives have a fitted effect of over 55% in size
#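 ATXN2-luciferase reporter cells (luciferase flanked by upstream and downstream ATXN2 gene portions) were treated 24 h at 37 °C with compounds at up to 57 uM. SteadyGlo luminescence gave expression; GF-AFC fluorescence gave viability.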
# HepG2 viability = kills HepG2 cells in TGF-b inhibitor counter-screen; HepG2 CAGA-GFP viability, ATP luminescence, 18 h; Potency, µM (titrated, usually from 46.1 µM), for the others: at the top dose activity change, negative = cytotoxicity, hits mostly cytotoxic; 0.76% of 410,000 active; AID 588856
#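 HepG2 CAGA-GFP cells (1000/well, DMEM with 1% FBS) received compound, then TGF-beta at 500 pg/mL final, and were incubated 18 hours at 37 degrees C. Viability was read by CellTiter-Glo luminescence. Media-only wells were set as complete cell-killing and DMSO as no toxicity.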
# ATXN viability = viability counter-screen for ATXN expression inhibitors; S2 cells (HEK-293 line with an ATXN2-luciferase reporter) viability, CellTiter-Fluor protease fluorescence, 24 h; Potency, µM (highest dose often 56.7 µM), hits mostly cytotoxic; 0.49% of 400,000 active; AID 651635; further: nearly all actives have a fitted effect of over 40% in size
# The depositor's hits bear a star; i = inactive; ? = inconclusive; · = not tested or not shown. The call rests on the fitted dose curve; in most records, active means well fitted curve in the direction sought with a large enough effect; inconclusive means small, poorly fitted or top-dose-only effect, or another doubt; inactive means no such curve, though single readings can be large; an effect the other way counts as inactive or inconclusive. Potency means the concentration at half of the fitted maximal effect.
SMILES,TGFb inhibitor,GLP1R inv ag,GLP-1R agonist,ATXN2 expr inh,HepG2 viability,ATXN viability
COCCN(CCOC)C(=O)c1cc2sc3ccccc3c2s1,0%,8%,?,1%,3%,i
CCn1c(CNc2nc(-c3ccccc3)cs2)nnc1SCC(=O)NCc1ccccc1,0%,11µM*,1%,-26%,-43%,i
O=C(/C=C/c1ccccn1)NCC1Cc2cccc(-c3ncccn3)c2O1 (stereo not drawn),·,·,·,·,·,i
CCOC(=O)c1cc(N2CCCCC2)nc2ccccc12,-9%,7.9µM*,1%,10%,0%,i
CCOC(=O)c1scc(-c2ccc(C)cc2)c1S(=O)(=O)N1CCN(c2ccccc2F)CC1,-10%,7.9µM*,·,-24%,-1%,i
Nc1c(N=Nc2ccc([N+](=O)[O-])cc2)c(S(=O)(=O)O)cc2cc(S(=O)(=O)O)c(/C=C/c3ccccc3)c(O)c12,-3%,·,·,·,-19%,·
CCCc1nnc(NC(=O)c2cc(=O)c3ccccc3o2)s1,8%,5%,·,35%,3%,i
COC(=O)CN1C(=O)C(O)(CC(=O)c2cccc(Br)c2)c2ccccc21 (stereo not drawn),-13%,-15%,1%,-18%,-58%,i
O=C(NNc1cc(C(F)(F)F)ccc1Cl)c1ccc(=O)[nH]c1,0%,3.5µM*,9%,-2%,-9%,i
Cn1c(Oc2ccc(F)cc2)c(C=O)c2ccccc21,-10%,10µM*,5%,-8%,-12%,i
Cc1nc2ccc(C(=O)N3CCc4c(cnc(C)c4CNC(=O)/C=C/c4cccs4)C3)cc2nc1C,·,·,·,·,·,i
Cc1cc(O)c(/C=N/Nc2cccc(Cl)c2)c(=O)o1,9%,2.8µM*,1%,11%,-16%,i
COc1ccccc1CNc1nc(NCc2ccccc2)nc2ccsc12,18µM*,?,0%,?,-37%,?
Cc1ccc(N=CC=C2OC(C)(C)C(C)(C)O2)c(C)c1,-1%,?,4%,6%,-38%,i
O=Cc1cc(N=Nc2cccc(C(=O)O)c2)ccc1O,-14%,-20%,0%,3%,-43%,i
CCOc1ccc(/C=N/NC(=O)C(=O)N2CCCCCC2)c2ccccc12,7.9µM*,?,26%,?,-56%,?
CCCCCC(=O)N1C[C@@H](n2cc(-c3ccc(F)cc3)nn2)[C@H](O)C[C@@H]1c1ccc(Cl)cc1,?,?,2%,?,-141%,·
CSc1ccc(Cl)c(C(=O)Nc2ccc(Cl)cn2)c1,-20%,?,7%,-6%,2%,i
O=[N+]([O-])CC(c1ccc(F)cc1)c1c[nH]c2ccccc12 (stereo not drawn),?,7.1µM*,3%,?,-41%,?
CCC1C(=O)NCCN1Cc1ccc2c(c1)CN(Cc1cc(OC)c3c(c1)OCO3)CCO2 (stereo not drawn),·,·,·,·,·,i
O=C(COc1ccc(-c2ccccc2)cc1)N/N=C/c1ccccc1Br,?,18%,0%,-3%,-6%,i
Cc1ccc(-c2cn3c(n2)sc2cc(C(=O)NCCCN4CCCCCC4)ccc23)cc1,-101%,-22%,·,·,10µM*,·
CC(C)c1ccc(/C=N/NC(=O)c2ccccn2)cc1,3%,?,-1%,13µM*,-22%,i
CCN1CCS/C1=C\C=C\C1=[N+](CC)CCS1,?,?,-6%,?,-30%,24µM*
COc1cc(Cn2c3ccc(NC(=O)CCc4ccccc4)cc3c(=O)n2C)ccc1F,-17%,2.2µM*,9%,-18%,-32%,i
SMILES,TGFb inhibitor,GLP1R inv ag,GLP-1R agonist,ATXN2 expr inh,HepG2 viability,ATXN viability
OC(COc1ccc2c(c1)OCO2)CN1CCN(c2ccccc2)CC1 (stereo not drawn),6%,8.9µM*,1%,-5%,-7%,i
Cc1cccc2sc(N(Cc3cccnc3)C(=O)C3CCCCC3)nc12,10µM*,?,·,·,-41%,·
COc1cccc(CNCCSc2nnnn2C)c1OCc1ccc(Cl)cc1Cl,?,?,8%,-3%,-50%,i
CCCCOc1ccc(/C=N/NC(=O)c2csc(C)c2C)cc1,-5%,?,-11%,-15%,-39%,i
N#CCC(=O)NN,·,·,-2%,-1%,·,i
CCCN(CC(=O)Nc1ccccc1C)CC(=O)Nc1ccc(Br)cc1F,?,10µM*,12%,-9%,-24%,i
COc1ccc(C)cc1NS(=O)(=O)c1ccc(NC(=O)CN(c2cc([N+](=O)[O-])ccc2C)S(C)(=O)=O)cc1,?,1.8µM*,-11%,-24%,6%,i
OCCCCNCc1ccc(OCc2ccccc2Cl)cc1,0%,0%,9%,-6%,-34%,i
CCN(CC)c1cc(C)c2cc(NC(=O)c3cc(OC)cc(OC)c3)ccc2n1,?,?,5%,18µM*,-27%,·
Cc1ccc2nc(-c3c[nH]c4ccccc34)c(Nc3ccc(F)cc3)n2c1,-8%,?,·,?,-42%,?
Cc1ccc(-c2ccc(CN3C(CC(C)C)C(=O)N(Cc4cn(CCC5OCCCO5)nn4)CCS3(=O)=O)cc2)cc1 (stereo not drawn),?,?,-2%,28µM*,-57%,·
COc1cc(OC)c2ccc(=O)oc2c1C(CCN1CCOCC1)c1ccc2c(c1)OCO2 (stereo not drawn),-20%,12%,0%,-8%,-27%,8.9µM*
CCc1cccc(NC(=O)C2CCN(S(=O)(=O)c3cccc(-c4noc(C)n4)c3)CC2)c1,?,?,·,-37%,-5%,i
CC[C@H](NC(=O)[C@H](C)NC)C(=O)N1C[C@@H](O)C[C@H]1Cc1c(-c2[nH]c3cc(F)ccc3c2C[C@H]2C[C@H](O)CN2C(=O)[C@H](CC)NC(=O)[C@H](C)NC)[nH]c2cc(F)ccc12,·,·,·,-6%,·,·
Oc1ccc(C[C@H]2CN([C@@H](Cc3ccccc3)CN3CCCC3CN3C(=S)NC[C@@H]3Cc3ccccc3)C(=S)N2CC2CCCCC2)cc1 (stereo partly drawn),·,?,-4%,-33%,·,?
Cc1ccc(OCC(=O)N(Cc2ccco2)Cc2ccc(C)o2)cc1,-17%,?,·,·,3%,·
COc1ccccc1NC(=O)c1c(C)cc(C)nc1SCC(=O)Nc1cccc(C)c1,10µM*,?,·,-19%,-21%,?
O=C(c1cc2c(s1)CCCC2)N1CCN(S(=O)(=O)c2ccccc2C(F)(F)F)CC1,?,10µM*,7%,-6%,8%,?
Cc1ccc(F)cc1CNC(=O)c1cc(COc2ccc3ncccc3c2)on1,-4%,?,14%,?,-18%,i

# Compound activity (PubChem)
